Fewer than 10 of roughly 120,000 compounds were called active. Roughly 4% stayed inconclusive and do not appear here. Calls come from the whole dose curve; as a rule, active = well fitted curve in the direction sought with a large enough effect in the signal ratio (not every such curve was filed as active); inconclusive = small, poorly fitted or top-dose-only effect, or a change in a side signal; inactive = no such curve, though single readings can be large or run the other way; the % refers to the signal ratio. A selection follows.
Target: Inositol monophosphatase 1 (Rattus norvegicus) (UniProt P97697)
Sequence (P97697 whole entry, looked up): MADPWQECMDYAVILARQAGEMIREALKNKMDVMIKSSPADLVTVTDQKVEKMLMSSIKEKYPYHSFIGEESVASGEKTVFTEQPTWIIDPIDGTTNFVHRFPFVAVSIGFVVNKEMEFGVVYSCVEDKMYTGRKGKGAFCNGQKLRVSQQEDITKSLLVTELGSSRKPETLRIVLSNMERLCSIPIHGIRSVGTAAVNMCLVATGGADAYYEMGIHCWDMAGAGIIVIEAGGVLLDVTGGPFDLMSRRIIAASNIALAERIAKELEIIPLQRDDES
Test: qHTS Assay for Identifying the Cell-Membrane Permeable IMPase Inhibitors;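 note: higher means more IMPase inhibition seen as more IP1 and lower FRET ratio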
Conditions: CHO-M1 cells, HTRF TR-FRET ratio; series mostly up to 46.1 µM
From the text: NCGC IMPase Assay Overview
Lithium has been widely used for the treatment of bipolar disorder. But lithium has a narrow therapeutic index and it can cause side effects such as thirst, weight gain, tremor, polyuria and memory problems. Although the mechanism for lithium action in treatment of bipolar disorder is still not fully understood, inhibition of inositol monophosphatase (IMPase) and the subsequent depletion of the inositol pool in living cells have been implicated as the primary therapeutic benefit of lithium therapy. Therefore, a selective IMPase inhibitor with reduced side effects might be a good drug candidate to replace lithium for the treatment of bipolar disorder. Several IMPase inhibitors have been discovered previously. However, they are not suitable for therapeutic use because of their poor cell membrane penetrability or oral bioavailability; the development of new cell-permeable IMPase inhibitors is needed.
IMPase catalyzes the hydrolysis of inositol-1-phosphate (IP1) to release free inositol. Binding of an agonist to a Gq coupled GPCR results in the activation of PLC, which hydrolyzes the PIP2 to form inositol-1,4,5-trisphosphate (IP3) and diacyl glycerol (DAG). While DAG activates protein kinase C (PKC), IP3 triggers the elevation of intracellular free Ca2+. The IP3 is very rapidly inactivated by hydrolysis to IP2, IP1 and then inositol by a series of enzymes including IMPase. Free inositols are used for synthesis of PI and thus start another inositol cycle.
To identify new cell-permeable IMPase inhibitors, we developed a cell-based IMPase assay in which the cytosolic IP1 is measured by a time-resolved fluorescence resonance energy transfer (TR-FRET) assay. In this assay, an IP1 specific antibody is used to detect the labeled IP1 tracer. When the cell lysate contains the elevated IP1 due to the inhibition of IMPase, the TR-FRET between the labeled antibody and IP1 tracer is disrupted resulting in a reduction in the total signal. Since the TR-FRET is used, this cell-based assay is a homogenous assay without cell wash and medium change that is suitable for assay miniaturization and HTS.
NCGC IMPase Assay Protocol Summary
A Chinese hamster ovary (CHO) cell line stably expressing the M1 receptor (CHO-M1) was obtained from ATCC and maintained in F-12 Kaighn's media (Invitrogen, Carlsbad, CA, 21127) supplemented with 10 % FBS, 100 units/ml penicillin, 100 ug/ml streptomycin and 250 ug/ml geneticin at 37C, 5% CO2 in a humidified atmosphere. Before the assay, aliquots of cells were frozen and stored at -135C. The assay was performed in 1536-well format. Data are reported for both the ratio of the two emission wavelengths, and also for the component 'donor' channel, Em2=620. […] AC50 values were determined from concentration-response data modeled with the standard Hill equation.
IMPase 1536-well assay protocol:
(1) Plate 4 ul/well (2000 cells) of cell suspension from frozen CHO-M1 Cells in white, tissue culture treated 1536-well plates that are cultured at 37C, 5 % CO2 for 16 to 30 hours.
(2) Add 23 nl/well of compound in DMSO solution. The final titration for each compound was between 0.6 nM and 46 uM.
(3) Add 1 ul of carbachol (50 uM in stimulation buffer containing10mM HEPES, 1mM CaCl2, 0.5 mM MgCl2, 4.2 mM KCl, 146 mM NaCl, 5.5 mM glucose, 50mM LiCl, pH 7.4.
(4) Incubation at 37C, 5 % CO2 for 30 min.
(5) Add 1 ul/well of d2-conjugated IP1 (d2-IP1) and 1 ul/well of Eu+ cryptate conjugated anti-IP1 antibody (Eu+-Ab) prepared in the cell lysis buffer, both from the IP-One kit (Cisbio, MA).
(6) Incubate at room temperature for 10 minutes.
(7) Detect the assay plate (Ex = 320, Em1 =665 and Em2 620) in a ViewLux plate reader.
inositol monophosphatase, IMPase, IMPase inhibitor, lithium, bipolar disorder, IP-One, HTRF, qHTS, NIH roadmap, NCGC
Note: In the gene ID and protein GI references for this assay, rat IMPase is referenced instead of hampster as hamster accession numbers were not available.

outcome, inactive:
CCOc1ccc(S(=O)(=O)N(CC(=O)NCCSCc2ccc(C)cc2)c2ccccc2)cc1
Cc1ccc(C)c(N2CCN(Cc3nnc(-c4ccccc4)o3)CC2)c1
COC(=O)Cc1ccc(NC(=S)NCc2ccc(Cl)cc2)cc1
CCOc1cccc2c1N[C@@H](c1ccc(C(=O)O)cc1)[C@H]1CC=C[C@@H]21
NC(=S)N/N=C/c1coc2cc(Cl)ccc2c1=O
CCc1ccc2oc(-c3ccc(NC(=O)c4cc5ccccc5o4)cc3)nc2c1
CCOc1ccc(C2CC(=O)c3c([nH]c(C(=O)OCc4ccccc4)c3C)C2)cc1 (configuration not stated)
Cc1ccc(C)c(NC(=O)C(OC(=O)c2ccc(C)s2)c2ccccc2)c1 (configuration not stated)
CCOc1ccc(NC(=O)c2c(NC(=O)Cc3ccccc3)sc3c2CCC(C)C3)cc1 (configuration not stated)
Cc1ccc(NC(=O)C(=O)NCc2ccc(/C=N/NC(=O)c3c(C)nc4cc(C)ccn34)o2)cc1
Cc1ccc(C)c(OCC(=O)Nc2sc3c(c2C#N)CCCC3)c1C
Cc1nc(SCC(=O)Nc2ccc(C(=O)O)cc2)n[nH]1
CCOC(=O)c1c(NC(=S)NC(=O)/C=C/c2cccs2)sc(C)c1C
CCCOC(=O)c1c(NC(=O)c2cc3nc(-c4ccc(OC)cc4)cc(C(F)(F)F)n3n2)sc2c1CCCC2
Cc1cccc(-c2nnc(SCC(=O)N3CCCc4ccccc43)o2)c1
CCOC(=O)/C(C#N)=C/c1ccc(N2CCN(Cc3ccccc3)CC2)cc1
CCOc1ccc(S(=O)(=O)Nc2ccc3oc4c(c3c2)CC(C)CC4)cc1 (configuration not stated)
Cc1ccc(CSCC(N)C(=O)O)cc1 (configuration not stated)
CCC1=Nc2cc(C(=O)NCC(C)c3ccccc3)ccc2Sc2ccc(C)cc21 (configuration not stated)
CCOC(=O)c1ccc(NC(=O)c2ncn(-c3ccccc3)n2)cc1
COCCNC(=O)c1ccc(N2CCC3(CC2)OCCO3)c([N+](=O)[O-])c1
O=C(Nc1ccc2oc(-c3ccc(O)c(Br)c3)nc2c1)c1cc2ccccc2o1
Cc1c(NS(=O)(=O)c2ccc(NC3CCCC3)c([N+](=O)[O-])c2)c(=O)n(-c2ccccc2)n1C
O=C(CCS(=O)(=O)c1cc(Br)cc2c1N(C(=O)C1CC1)CC2)Nc1ccc(Br)cc1F
COc1ccc(OC)c(/C=C/C(=O)OCC(=O)Nc2ccc3c(c2)OCCO3)c1
COc1cccc(N=C2SC(C(=O)Nc3cccc(Cl)c3)CC(=O)N2C)c1 (configuration not stated)
COc1ccc([N+](=O)[O-])cc1NC(=O)c1ccc(N(Cc2ccccc2C)S(C)(=O)=O)cc1
CC1=C(C(=O)Nc2ccccc2)C(c2ccc(C)cc2)n2nc(SCc3ccccc3C)nc2N1 (configuration not stated)
FC(F)(F)c1cc(Nc2nc3ccccc3c3nncn23)ccc1Cl
CCCSc1nc2sc3c(c2c(=O)n1-c1cccc(Br)c1)CC(C)(C)OC3
COc1cccc(OCCn2c(-c3ccc(Br)cc3)nc3ccccc3c2=O)c1
CCOC(=O)c1c(N)n(-c2cccc(C)c2C)c2nc3ccccc3nc12
Cc1ccc(NC(=O)c2sc3nc(N)c(C#N)cc3c2N)cc1
Cc1ccc2nc(-c3ccc(C)c(NC(=O)Cc4ccccc4)c3)oc2c1
CN(Cc1ccccc1)C(=O)CCS(=O)(=O)c1cc(Br)cc2c1N(C(=O)C1CC1)CC2
COC(=O)c1ccc(OCC(O)CN(CCO)CC(O)Cn2ccc3ccccc32)cc1 (configuration not stated)
COc1cccc(C(=O)NC2(C(F)(F)F)C(=O)Nc3c2c(=O)[nH]c(=O)n3-c2ccc(C)cc2)c1 (configuration not stated)
COC(=O)c1c(NC(=O)C(C)Oc2ccc(Cl)c(C)c2)sc(C)c1C (configuration not stated)
O=C(NCCCN1CCN(c2cccc(Cl)c2)CC1)c1nnc(Cc2ccc(F)cc2Cl)o1
CCC(=O)NCc1cc(-c2nn(C)c(=O)c3ccccc23)ccc1OC
CCCn1c(C)cc(/C=C(\C#N)C(=O)OCC(=O)Nc2cc(OC)c(OC)c(OC)c2)c1C
COc1ccc2nc(SCc3ccccc3)nc(C)c2c1
COc1ccc(-c2cc(C(F)(F)F)nc(SCC(=O)N(C)Cc3ccccc3)n2)cc1OC
O=C(COC(=O)c1cc([N+](=O)[O-])ccc1NCc1ccccc1)NC1CCCCC1
CCCn1c(=N)n(CC(O)COc2ccccc2OC)c2ccccc21 (configuration not stated)
COc1cccc(-c2nnc(SCC(=O)N3CCC(C)CC3)o2)c1
Cc1cc(C)cc(NC(c2nnc(-c3cccc(F)c3)o2)c2ccc(F)cc2Cl)c1 (configuration not stated)
CCn1c2ccccc2c2cc(NC(=O)COc3ccc(C)cc3C)ccc21
Cc1cccc(N2CCN(C(=O)c3ccc(Nc4nc5ccccc5n5nnnc45)cc3)CC2)c1C
O=C(Nc1ccc(Oc2ccccc2)cc1)C1CCN(S(=O)(=O)c2ccc(Cl)cc2)CC1
CCOC(=O)c1cnc2c(C)cc(Cl)cc2c1NCCc1ccc(OC)c(OC)c1
C/C(CC1CC(C)(C)OC1=O)=N/Nc1nc(-c2ccccc2)cs1 (configuration not stated)
Cc1ccc(C)c(N2CCN(C(=O)C3CCC(CNS(=O)(=O)c4cccs4)CC3)CC2)c1 (configuration not stated)
CCc1nc2nc(C)cc(Nc3ccc(F)c(Cl)c3)n2n1
Cn1c(=O)c2c(nc(SCC(=O)Nc3ccc(F)cc3)n2Cc2ccc(Cl)cc2)n(C)c1=O
COc1ccc(NC(=O)C2CCCN(S(=O)(=O)c3c(C)[nH]c(=O)[nH]c3=O)C2)c(OC)c1 (configuration not stated)
OCC(CO)(CO)NCc1ccc(-c2ccccc2)cc1
CCCCCCCCC(=O)NCCOc1ccccc1
Cc1cc(NC(=O)C2CCC(CNS(=O)(=O)c3ccc(Br)s3)CC2)ccc1Br (configuration not stated)
C[n+]1ccccc1C1CCCC/C1=N\Nc1ccc([N+](=O)[O-])cc1[N+](=O)[O-] (configuration not stated)
CC1=C(C(=O)OCC2CCCCC2)C(c2c(F)cccc2Cl)CC(=O)N1 (configuration not stated)
CCN(C(=O)COC(=O)c1cc(NS(=O)(=O)c2ccc(Cl)c([N+](=O)[O-])c2)ccc1O)C1CCCCC1

From PubChem BioAssay AID901 (National Center for Advancing Translational Sciences (NCATS), 2007)
